# Anthrax LF prot – anthrax lethal factor protease inhibition | P15917 | multiplex microsphere protease cleavage assay, LF | inhibition, % at 10 µM | 360,000 compounds, 0.12% hits | AID 588501; note: plate controls were buffer without enzyme for full effect and enzyme alone for no effect
# Target sequence (P15917 whole entry, looked up): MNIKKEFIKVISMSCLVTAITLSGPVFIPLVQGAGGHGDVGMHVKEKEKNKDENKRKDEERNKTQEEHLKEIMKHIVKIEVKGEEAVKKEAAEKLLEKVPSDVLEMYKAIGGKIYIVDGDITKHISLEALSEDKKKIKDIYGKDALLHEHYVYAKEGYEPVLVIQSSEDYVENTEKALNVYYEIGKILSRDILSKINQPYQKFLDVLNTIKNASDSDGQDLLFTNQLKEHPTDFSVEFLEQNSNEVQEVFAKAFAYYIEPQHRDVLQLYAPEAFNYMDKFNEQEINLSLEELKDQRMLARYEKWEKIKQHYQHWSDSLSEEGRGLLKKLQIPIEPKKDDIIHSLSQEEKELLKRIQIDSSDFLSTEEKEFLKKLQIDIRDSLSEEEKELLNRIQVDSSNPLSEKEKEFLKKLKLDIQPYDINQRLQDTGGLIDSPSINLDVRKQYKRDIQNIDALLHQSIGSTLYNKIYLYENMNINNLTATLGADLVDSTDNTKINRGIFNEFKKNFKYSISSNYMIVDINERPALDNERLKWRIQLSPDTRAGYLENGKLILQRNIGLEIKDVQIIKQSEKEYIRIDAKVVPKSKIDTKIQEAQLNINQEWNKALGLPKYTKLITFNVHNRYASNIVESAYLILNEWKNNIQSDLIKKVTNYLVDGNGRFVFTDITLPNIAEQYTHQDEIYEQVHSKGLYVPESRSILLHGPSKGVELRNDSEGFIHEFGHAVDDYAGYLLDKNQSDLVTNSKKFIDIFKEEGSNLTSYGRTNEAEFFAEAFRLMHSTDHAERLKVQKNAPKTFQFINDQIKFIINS
# Bead autofluor – flagged as autofluorescent in microsphere protease counterscreen; compound autofluorescence counterscreen, microsphere flow cytometry; active compounds read high; 360,000 compounds, 3.1% hits; fluorescence intensity (no concentration beside the values); AID 624483; in the data active = fluorescence intensity above about 16000; inconclusive = no clear call, values can overlap the other calls
# BoNT A protease – inhibitors of Botulinum neurotoxin A light chain protease; multiplex microsphere protease substrate cleavage, flow cytometry; 360,000 compounds, 0.17% hits; AID 588499; inhibition, % at 10 µM; note: plate controls were buffer without enzyme for full effect and enzyme alone for no effect
# BoNT-F LC inh – BoNT F light chain protease inhibition; Multiplex microsphere protease cleavage assay, flow cytometry; inhibition, % at 10 µM; 360,000 compounds, 0.22% hits; in the data active = inhibition above about 35%, passing the limit was not always enough; inconclusive = no clear call, values can overlap the other calls; note: plate controls were buffer without enzyme for full effect and enzyme alone for no effect
# CCHF vOTU inh – CCHFV vOTU protease inhibition | AID 651958 | 370,000 compounds, 0.55% hits | Pep-AMC fluorescence | inhibition, % at 11.5 µM; in the data active = inhibition above about 30%; note: 0% = vehicle wells with enzyme and 100% = no enzyme wells
# SARS 3CLpro inh – SARS-CoV 3CLpro protease inhibition; inhibition, % at 6 µM; 290,000 compounds, 0.14% hits; recombinant SARS-CoV 3CLpro, quenched FRET peptide cleavage; in the data active = inhibition above about 12%
# * marks the source's active call; other numbers are inactive results; ? = inconclusive; . = not tested or not shown. An excerpt weighted towards active compounds, which were near 3.9% of everything screened. Cut-off read from the data, not from the text of the source, unless noted: active = inhibition above about 30%; inconclusive = no clear call, values can overlap the other calls; inactive = below that.
SMILES,Anthrax LF prot,Bead autofluor,BoNT A protease,BoNT-F LC inh,CCHF vOTU inh,SARS 3CLpro inh
CC(C)CC(=O)Nc1nnn(C)n1,-7.1,18519*,4.4,6.6,1.4,0.0
Cc1cccc(Nc2nc(N)nc(CN3CCN(c4ccccc4)CC3)n2)c1,-3.1,23528*,?,-5.3,-4.6,-6.2
CCOC(=O)CN(C(=O)COC(=O)C1(c2ccccc2)CC1)c1ccc(F)cc1,-2.4,6676,0.4,1.9,8.4,.
Cc1ccc(NC(=O)N2CCC(C(=O)NCCC3=CCCCC3)CC2)cc1,-3.4,16684*,-0.4,-3.2,-2.0,2.9
Nc1nnc(SCC(=O)Nc2nccs2)s1,6.7,3694,3.3,22.1,6.3,1.5
COc1ccc(NS(=O)(=O)Cc2ccccc2Cl)cn1,0.5,23973*,?,-7.6,8.0,-0.7
O=C(CN1CCCC1)Nc1ccccc1Cl,0.8,22970*,?,-1.4,-7.5,2.7
c1ccc(-c2nnc3n2CCCC3)cc1,-0.2,22320*,1.9,3.6,0.7,-1.5
O=C(C(=O)N1CCC(CNS(=O)(=O)c2cc(C(F)(F)F)cc(C(F)(F)F)c2)CC1)c1cc2ccccc2o1,.,.,.,.,2.5,.
CC1(C)CC(=O)C=C(Nc2cc(-c3ccccc3)[nH]n2)C1,-1.4,21249*,3.5,6.2,3.9,-1.2
Cc1cccc(C)c1N(CC(O)Cn1c2ccccc2c2ccccc21)S(C)(=O)=O (stereo not given),-0.2,21877*,1.5,1.2,3.7,-0.3
CCOC(=O)N1CCC(NC(=O)CCc2c(C)nc3c(c(C)nn3C(C)(C)C)c2C)CC1,1.1,21418*,4.3,4.2,2.3,-3.2
O=C(COC(=O)c1ccncc1)Nc1cccc2ccccc12,0.3,3897,0.7,-1.7,-3.1,.
COc1cc(C(=O)NC2CCN(Cc3nnnn3Cc3cccs3)CC2)cc(OC)c1OC,-7.5,22671*,0.7,0.8,2.6,-1.1
Clc1ccc(Nc2nc3ccccc3n3nnnc23)cc1,-2.6,20275*,1.0,0.9,5.5,0.5
COC(=O)[C@]1(CNS(=O)(=O)C2CC2)CC(=O)N(C)[C@@H]1c1ccccc1,.,.,.,.,2.3,.
COCCCNC(=O)C[C@H]1C[C@@]2(C(=O)OC)C(=C[C@H](COCc3ccccc3)O[C@@H]2C)N(Cc2ccccc2)C1=O,.,.,.,.,4.5,.
COC(=O)C[C@H](NC(=O)Cn1cnc2c(SC)nc(N)nc21)C(=O)OC,1.2,3014,-0.3,-9.3,-7.8,.
O=C(NCc1ccccn1)c1cc(S(=O)(=O)N2CCN(c3ccccc3)CC2)ccc1Cl,-4.1,22854*,?,-2.2,8.4,1.3
CCN(CC)C(=O)Cn1nc(Cc2ccncc2)c2ccccc2c1=O,.,.,.,.,-1.1,.
Cn1c(C(=O)Nc2ccc3c(c2)OCCO3)cc2sccc21,-6.5,16792*,-1.8,-7.1,-3.5,2.2
Cc1[nH]c2ccccc2c1CC(=O)Nc1ccc(Nc2cccnc2)c(Br)c1,.,.,.,.,-2.6,.
Cc1ccc(-n2[nH]c(=O)c3cccnc32)cc1,-4.9,16502*,-1.7,-2.9,10.8,5.9
CC(C)(C)c1ccc(-c2nc3c(C#N)c(-c4ccc5c(c4)OCO5)ccn3n2)cc1,0.1,20531*,-0.8,-3.8,6.5,-3.1
O=C(NCc1ccco1)c1cc2c(s1)CCCCC2,-19.1,18946*,10.5,12.6,-8.4,-0.1
SMILES,Anthrax LF prot,Bead autofluor,BoNT A protease,BoNT-F LC inh,CCHF vOTU inh,SARS 3CLpro inh
COc1ccc(NC(=O)N2CCCC(c3nc(-c4ccc(OC)cc4)no3)C2)cc1 (stereo not given),-1.3,2742,-0.4,-0.8,9.6,0.8
Cc1ccc(CC(=O)N2CCN(S(=O)(=O)c3ccccc3)CC2)cc1C,-3.4,4647,3.7,-10.2,10.7,.
COC(=O)C[C@H]1CC[C@@H]2[C@@H](COc3ccc(NC(=O)c4ccno4)cc3C(=O)N2C)O1,.,.,.,.,14.2,.
Cc1nn(-c2ccccc2)c(C)c1C(=O)OCC(=O)NC12CC3CC(CC(C3)C1)C2,-0.6,22484*,2.1,1.8,.,3.4
COc1ccccc1-c1cccc([C@@H]2C[C@H]3[C@H](CON3C)CN2Cc2cc(Cl)cc(Cl)c2)c1,-1.7,3019,0.0,-4.0,16.1,.
O=C(CSc1ncnc2c1oc1ccccc12)Nc1ccc2c(c1)OCCO2,-2.4,17420*,-3.6,-4.5,4.5,4.7
Cc1cc(C)c(NC(=O)CSc2nnc(Cc3cccn3C)n2-c2ccc(F)cc2)c(C)c1,-2.2,25100*,-2.8,-6.7,26.4,2.0
COc1ccc(C(=O)CSc2nnc(-c3ccc(S(=O)(=O)N4CCOCC4)cc3)o2)cc1,-0.7,20449*,-2.6,-3.8,-3.8,-1.6
CCOC(=O)/C=c1\s/c(=C(\C#N)C(=O)NC)n(-c2ccccc2)c1=O,-1.6,3483,0.5,-5.0,9.9,-4.0
CC(=O)c1cccc(N(CC(=O)Nc2ccccc2F)S(C)(=O)=O)c1,-10.3,3820,-2.5,-9.2,-4.2,3.1
CC1CN/C(=C\C(=O)c2ccccc2)C(=O)N1 (stereo not given),-2.6,3001,-0.8,7.0,16.9,-1.1
O=C(CS(=O)c1cccc(C(F)(F)F)c1)Nc1ccccc1Cl (stereo not given),-1.6,22990*,-1.5,-1.0,-0.3,-7.3
Cc1c(C(=O)O)oc2ccc(S(=O)(=O)NCc3ccc(F)cc3)cc12,-2.3,24054*,-1.6,-5.6,-2.0,-1.2
Cc1ccc2c(c1)-c1c(cnn1CC(=O)NCCc1ccc(Cl)cc1)CO2,.,.,.,.,3.0,.
CCOC(=O)c1cccc(NC(=O)c2cc3sccc3n2C)c1,-3.7,26158*,?,-12.0,-4.2,6.8
Cc1ccc2nc(-c3ccc(NC(=O)CSc4nnc(-c5cc(C)[nH]n5)n4N)cc3)sc2c1,.,.,.,.,-97.8,.
CCCNC(=O)Cc1ccsc1,-0.2,21829*,2.8,2.9,3.2,-5.6
COc1cccc(OC)c1/C(O)=C(\C#N)c1nc2ccccc2[nH]1,-6.5,7299,0.4,-12.2,13.1,0.9
CC1=Nn2c(nnc2-c2ccco2)SC1,0.1,22078*,2.0,3.1,-3.2,6.5
Cc1ccccc1-n1c(=O)/c(=C\c2ccco2)s/c1=C(/C#N)C(=O)Nc1ccccc1,4.2,20678*,7.5,7.6,-7.7,-1.8
Cc1ccc(S(=O)(=O)N2[C@@H](c3cccc(Cl)c3)C(C(=O)O)=CC[C@H]2c2ccc(Cl)cc2)cc1,-9.1,2911,0.1,1.2,4.6,.
Cc1ccccc1Nc1nc(N)nc(COC(=O)CCS(=O)(=O)c2ccccc2)n1,-2.5,24248*,-0.8,-5.2,-4.3,-0.1
